# According to PubChem BioAssay (EPA / NIEHS):
# Records with an inconclusive call do not appear. Active and inactive are the calls of the source. How the source made its calls, unless noted: active means hit-call score of the fitted dose curve at least 0.9, where 1 is the maximum; inactive means score below 0.9.
# Key:
# [1] = CCTE_Shafer_MEA_dev_firing_rate_mean: CCTE's Neural Network Formation Assay for Mean Firing Rate, Shafer Lab (AID 2284031)
# Outline: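 Steps: seed rat cortical cells (1.5 x 10^5/well) with laminin on PEI-coated MEA; dose day 0; record DIV 5/7/9/12, full media and compound exchange after DIV 5 and 9 recordings; compute well-mean firing rate AUC.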
# [2] = CCTE_Shafer_MEA_dev_per_burst_spike_percent: CCTE's Neural Network Formation Assay for Percent of Spikes in a Burst, Shafer Lab (AID 2284032)
# Outline: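 Value is trapezoidal AUC over recordings on days 5, 7, 9 and 12 of the well-mean fraction of spikes falling in single-electrode bursts; rat cortical cultures exposed continuously from plating, treatment renewed DIV 5 and 9, fitted downward against DMSO.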
# [3] = CCTE_Shafer_MEA_dev_active_electrodes_number: CCTE's Neural Network Formation Assay for Number of Active Electrodes, Shafer Lab (AID 2284040; active means hit-call score of the fitted dose curve at least 0.9, where 1 is the maximum)
# Outline: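 Counts electrodes per well firing at least 5 spikes/min, recorded on days 5, 7, 9 and 12 in rat cortical cultures dosed continuously from plating (treatment refreshed DIV 5, 9). Value is the area under the curve over recordings, fitted downward relative to DMSO.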
# [4] = CCTE_Shafer_MEA_dev_burst_rate: CCTE's Neural Network Formation Assay for Burst Rate, Shafer Lab (AID 2284042)
# Outline: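 Cells plated, treated day 0; recorded DIV 5, 7, 9, 12; fed and re-treated DIV 5, 9. Endpoint: bursts per recording time, active-electrode well mean, trapezoidal AUC, fitted in decreasing direction against DMSO baseline.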
# [5] = CCTE_Shafer_MEA_dev_per_burst_interspike_interval: CCTE's Neural Network Formation Assay for Burst Interspike Interval, Shafer Lab (AID 2284044)
# Outline: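 Rat cortical primary cultures, 16 electrodes/well; compound from plating, renewed with full media change DIV 5 and 9. Spikes via adaptive detector; per-burst ISI well-mean over active bursting electrodes; AUC of DIV 5/7/9/12 recordings; loss-direction fit vs DMSO.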
# [6] = CCTE_Shafer_MEA_dev_burst_duration_mean: CCTE's Neural Network Formation Assay for Mean Burst Duration, Shafer Lab (AID 2284045);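 on AC50: curve fitted for loss meaning shorter burst duration than DMSO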
# Outline: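 Rat cortical cultures, 1.5 x 10^5 cells/well with laminin drop; continuous dosing days 0–12, media plus treatment refreshed DIV 5, 9. AxIS adaptive spike detection; mean single-electrode burst duration, AUC over four recordings, negative direction vs DMSO.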
# [7] = CCTE_Shafer_MEA_dev_interburst_interval_mean: CCTE's Neural Network Formation Assay for Mean Interburst Interval, Shafer Lab (AID 2284046);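 further: well-mean interburst interval of bursting electrodes as AUC over four recording days; curve fitted for decrease in interburst interval relative to DMSO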
# Outline: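 Developing rat cortical networks on 48-well MEAs receive compound from the day of plating. Burst intervals from each active electrode are averaged per well, and AUC over the recording days is fitted in the negative direction against DMSO.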
# [8] = CCTE_Shafer_MEA_dev_inter_network_spike_interval_mean: CCTE's Neural Network Formation Assay for Mean Inter-network Spike Interval, Shafer Lab (AID 2284047)
# Outline: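 Rat cortical cultures, 1.5 x 10^5 cells/well on 48-well MEA plates; continuous exposure days 0–12, medium and compound refreshed DIV 5, 9. Mean time between consecutive network-spike peaks; AUC across DIV 5/7/9/12; DMSO baseline, negative fitting direction.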
# [9] = CCTE_Shafer_MEA_dev_network_spike_number: CCTE's Neural Network Formation Assay for Number of Network Spikes, Shafer Lab (AID 2284048);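 further: synchronized bursts across electrodes counted on days 5 7 9 12 and integrated as AUC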
# Outline: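 Rat cortical primary cultures on 48-well MEA (16 electrodes/well); continuous exposure DIV 0–12, full medium and treatment exchange DIV 5, 9. Readout: network spike count, AxIS adaptive detection, recordings DIV 5/7/9/12 collapsed to AUC; loss-of-signal fit, DMSO baseline.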
# [10] = CCTE_Shafer_MEA_dev_network_spike_peak: CCTE's Neural Network Formation Assay for Mean Number of Electrodes in Network Spike, Shafer Lab (AID 2284049)
# Outline: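 Network-spike peak electrode count from recordings on days 5, 7, 9 and 12 was combined as trapezoidal area under the curve. Rat cortical cultures were treated continuously from plating, with compound renewed at each feed (DIV 5, 9); fits versus DMSO.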
# [11] = CEETOX_H295R_11DCORT: CeeTox H295R High-throughput Steroidogenesis Assay for 11-Deoxycortisol (11DCORT) (AID 2283432); conditions: actives raise or lower the signal
# Outline: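 Adrenal carcinoma line H295R, run per OECD 456 with minor changes, was forskolin-stimulated (10 uM, 48 h) before a 48 h chemical exposure at 0.1% DMSO. Secreted 11-deoxycortisol was quantified by HPLC-MS/MS.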
# [12] = CEETOX_H295R_CORTIC: CeeTox H295R High-throughput Steroidogenesis Assay for Corticosterone (CORTIC) (AID 2283437); conditions: actives raise or lower the signal;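 further: corticosterone secreted into medium quantified by mass spectrometry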
# Outline: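 48 h forskolin (10 uM) prestim, then 48 h chemical exposure, final DMSO 0.1%. Readout: corticosterone in medium by LC-MS/MS after MTBE extraction. Gain/loss fit vs DMSO; MTT viability in same wells.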
# [13] = CEETOX_H295R_CORTISOL: CeeTox H295R High-throughput Steroidogenesis Assay for Cortisol (AID 2283438); conditions: actives raise or lower the signal;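 further: cortisol secreted into medium quantified by LC-MS/MS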
# Outline: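 Cortisol synthesis by H295R cells is measured 48 h after chemical dosing, following a 48 h stimulation with 10 uM forskolin. Hormone is extracted and quantified by HPLC-MS/MS, and activity is fitted bidirectionally against the DMSO control.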
# [14] = CEETOX_H295R_DOC: CeeTox H295R High-throughput Steroidogenesis Assay for DOC (AID 2283439); conditions: actives raise or lower the signal
# Outline: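 Steps: seed H295R, adhere overnight; 10 uM forskolin 48 h; replace with chemical medium (0.1% DMSO) 48 h; collect medium, MTBE extraction, HPLC-MS/MS for DOC. Viability then checked by MTT; cytotoxic chemicals diluted until viability ≥70%.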
# [15] = target: Agonist Androgen Response Element (ARE), AR (gene 367) (UniProt P10275); assay: OT_AR_ARELUC_AG_1440: Odyssey Thera (OT) 24-hour CHO-K1 Luciferase Assay for Agonist Androgen Response Element (ARE) (AID 2283379; active means hit-call score of the fitted dose curve at least 0.9, where 1 is the maximum)
# Outline: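 Gain-of-signal reporter endpoint: cells (CHO-K1, hamster) are treated 24 h, luciferin/ATP reagent added, and luminescence compared with DMSO baseline.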
# AR (gene 367) = AR (gene 367) (UniProt P10275); assay: ACEA_AR_antagonist_80hr: ACEA Biosciences xCELLigence Real-Time Cell Analysis on Androgen Receptor Antagonism for Proliferation (AID 2283787; active means hit-call score of the fitted dose curve at least 0.9, where 1 is the maximum;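 further: 22Rv1 human prostate cancer cells with growth followed by electrical impedance; hits lower the impedance growth signal relative to DMSO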)
# Outline: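 Measures real-time proliferation of 22Rv1 prostate cancer cells by electrode impedance at 80 hours after dosing. Test articles ran at eight concentrations (1:4 steps, top 100 uM final) in biological duplicate.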
# [16] = target: Nucleoli Translocation, AR (gene 367) (UniProt P10275); assay: UPITT_HCI_U2OS_AR_TIF2_Nucleoli_Agonist: University of Pittsburgh U2OS Androgen Receptor-Transcriptional Intermediary Factor 2 (AR-TIF2) Agonism High Content Imaging Assay for Nucleoli Translocation (AID 2283998; active means hit-call score of the fitted dose curve at least 0.9, where 1 is the maximum)
# Outline: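 Cells express human AR fused to red fluorescent protein and TIF2 fused to GFP. Red fluorescence in the nucleolar region was quantified by high-content imaging and fitted as gain-of-signal against a DMSO baseline. Compounds were tested at 0.195 to 50 uM final (0.5% DMSO).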
# [17] = target: Ratio of Nucleoli Translocation and Cytoplasm, AR (gene 367) (UniProt P10275); assay: UPITT_HCI_U2OS_AR_TIF2_Nucleoli_Cytoplasm_Ratio_Antagonist: University of Pittsburgh U2OS Androgen Receptor-Transcriptional Intermediary Factor 2 (AR-TIF2) Antagonism High Content Imaging Assay for Ratio of Nucleoli Translocation and Cytoplasm (AID 2283999; active means hit-call score of the fitted dose curve at least 0.9, where 1 is the maximum;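 further: antagonists lower the DHT-driven ratio of nucleolar to cytoplasmic red signal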)
# Outline: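 Compounds were added to U2OS cells carrying red-fluorescent AR and green-fluorescent TIF2, first at 20 uM, with hits confirmed in triplicate and titrated from 0.195 to 50 uM. Nucleolar versus cytoplasmic AR-RFP fluorescence was then quantified by imaging, with analysis relative to DHT.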
# [18] = target: Ratio of Nucleoli Translocation and Cytoplasm, AR (gene 367) (UniProt P10275); assay: UPITT_HCI_U2OS_AR_TIF2_Nucleoli_Cytoplasm_Ratio_Agonist: University of Pittsburgh U2OS Androgen Receptor-Transcriptional Intermediary Factor 2 (AR-TIF2) Agonism High Content Imaging Assay for Ratio of Nucleoli Translocation and Cytoplasm (AID 2284000; active means hit-call score of the fitted dose curve at least 0.9, where 1 is the maximum;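 further: hits raise the red nucleolar to cytoplasm ratio above vehicle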)
# Outline: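 Human osteosarcoma U2OS line, AR-RFP plus TIF2-GFP; compounds 0.195–50 uM final, 0.5% DMSO. Readout: nucleolar/cytoplasmic RFP ratio by HCI, positive direction vs DMSO baseline.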
# [19] = tested on: Sodium/Iodide Symporter (NIS), SLC5A5 (gene 6528); assay: CPHEA_Stoker_NIS_Inhibition_RAIU: CPHEA's Radioactive Iodide Uptake (RAIU) Assay for Sodium/Iodide Symporter (NIS) Inhibition, Stoker and Laws Labs (AID 2283841; active means hit-call score of the fitted dose curve at least 0.9, where 1 is the maximum)
# Outline: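 Iodide uptake through human NIS is measured in an engineered HEK293T line. Cells take up 125I (329pM final) for 2 hours at room temperature alongside chemicals at 0.001–100uM. Retained radioactivity is counted, and the signal is expressed against DMSO controls.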
# Sequence of Ratio of Nucleoli Translocation and Cytoplasm, AR (gene 367) (P10275 whole entry, looked up): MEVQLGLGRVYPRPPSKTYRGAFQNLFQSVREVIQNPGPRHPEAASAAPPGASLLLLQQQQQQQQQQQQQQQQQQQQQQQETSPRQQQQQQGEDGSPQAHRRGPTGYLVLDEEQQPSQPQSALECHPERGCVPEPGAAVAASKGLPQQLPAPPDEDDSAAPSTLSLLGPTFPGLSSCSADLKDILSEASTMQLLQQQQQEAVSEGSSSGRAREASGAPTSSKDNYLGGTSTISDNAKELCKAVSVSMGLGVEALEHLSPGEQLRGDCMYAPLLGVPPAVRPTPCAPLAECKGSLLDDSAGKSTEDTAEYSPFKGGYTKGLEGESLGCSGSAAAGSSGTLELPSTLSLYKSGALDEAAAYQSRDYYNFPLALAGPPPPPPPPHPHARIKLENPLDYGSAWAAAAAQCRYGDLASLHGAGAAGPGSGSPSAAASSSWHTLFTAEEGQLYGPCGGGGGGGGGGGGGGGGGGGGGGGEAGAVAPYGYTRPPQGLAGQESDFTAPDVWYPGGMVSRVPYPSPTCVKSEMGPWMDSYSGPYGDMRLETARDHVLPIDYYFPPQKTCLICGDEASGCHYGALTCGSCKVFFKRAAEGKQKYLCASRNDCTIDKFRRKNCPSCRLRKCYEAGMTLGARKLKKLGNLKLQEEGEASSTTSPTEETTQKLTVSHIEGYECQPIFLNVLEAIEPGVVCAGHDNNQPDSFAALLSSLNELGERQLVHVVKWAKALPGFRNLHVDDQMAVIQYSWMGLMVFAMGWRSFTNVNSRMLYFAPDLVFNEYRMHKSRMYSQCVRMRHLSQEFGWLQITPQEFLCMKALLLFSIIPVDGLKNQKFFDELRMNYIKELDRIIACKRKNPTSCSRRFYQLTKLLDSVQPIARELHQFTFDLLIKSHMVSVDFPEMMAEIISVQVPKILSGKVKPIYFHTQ
# Sequence of AR (gene 367) (P10275 whole entry, looked up): as above
# Sequence of Nucleoli Translocation, AR (gene 367) (P10275 whole entry, looked up, the tested form may be a part): as the sequence (P10275 whole entry, looked up) above
# Sequence of Agonist Androgen Response Element (ARE), AR (gene 367) (P10275 whole entry, looked up): as above
smiles,measurement,setting,value
CN(C)CCC(c1ccc(Cl)cc1)c1ccccn1 (stereo not given),outcome,[1],inactive
same,outcome,[2],inactive
same,outcome,[3],inactive
same,outcome,[4],inactive
same,outcome,[5],inactive
same,outcome,[6],inactive
same,outcome,[7],inactive
same,outcome,[8],inactive
same,outcome,[9],inactive
same,outcome,[10],inactive
CC1(C)S[C@@H]2[C@H](NC(=O)[C@H](N)c3ccccc3)C(=O)N2[C@H]1C(=O)O,outcome,[1],inactive
same,outcome,[2],inactive
same,outcome,[3],inactive
same,outcome,[4],inactive
same,outcome,[5],inactive
same,AC50,[6],22.6 µM (active)
same,outcome,[7],inactive
same,outcome,[8],inactive
same,outcome,[9],inactive
same,outcome,[10],inactive
Cc1cc(O)cc(C)c1Cl,outcome,[11],inactive
same,outcome,[12],inactive
same,outcome,[13],inactive
same,outcome,[14],inactive
Cc1cc(C)c(S(=O)(=O)O)cc1N=Nc1cc(S(=O)(=O)O)c2ccccc2c1O,outcome,[15],inactive
same,outcome,AR (gene 367),inactive
same,outcome,[16],inactive
same,outcome,[17],inactive
same,outcome,[18],inactive
Cc1cccnc1,outcome,[19],inactive
